# Results taken from article PMC5540273 (PLoS ONE, 2017).
# Key:
# Settings in all cases: concentration: 1 μM, replicates: in singlicate; n = 1
# [1] = tested on: PIP5K1A
# [2] = tested on: PIP5K1C
# [3] = tested on: PIP5K2B
# [4] = tested on: T1, PIP5K2C
# T1 construct: gene PIP4K2C
# [5] = tested on: T2, PKAC-alpha
# T2 construct: gene PRKACA
# [6] = tested on: T3, PKAC-beta
# T3 construct: gene PRKACB
# [7] = tested on: PKMYT1
# [8] = tested on: PKN1
# [9] = tested on: PKN2
# [10] = tested on: PLK1
# [11] = tested on: PLK2
# [12] = tested on: PLK3
# [13] = tested on: PLK4
# [14] = tested on: PRKCD
# [15] = tested on: PRKCE
# [16] = tested on: PRKCH
# [17] = tested on: PRKCI
# [18] = tested on: PRKCQ
# [19] = tested on: PRKD1
# [20] = tested on: PRKD2
# 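Further: KINOMEscan kinase panel screen.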
Structure (SMILES),%Inh [1] [%],%Inh [2] [%],%Inh [3] [%],%Inh [4] [%],%Inh [5] [%],%Inh [6] [%],%Inh [7] [%],%Inh [8] [%],%Inh [9] [%],%Inh [10] [%],%Inh [11] [%],%Inh [12] [%],%Inh [13] [%],%Inh [14] [%],%Inh [15] [%],%Inh [16] [%],%Inh [17] [%],%Inh [18] [%],%Inh [19] [%],%Inh [20] [%]
CNc1nccc(-c2ccc3c(N)n[nH]c3c2)n1 [GSK2206003],54,60,32,35,23,4,4,0,0,6,0,0,0,27,15,25,17,9,19,20
Cc1ccc(C)c(NC(=O)Nc2ccc(C)c(-c3ccc(C(=O)Nc4ccncc4)cc3)c2)c1 [GSK1398473],0,0,8,2,27,20,17,26,0,0,0,0,0,0,4,10,0,32,8,3
Cc1ccc(NC(=O)c2ccc(Cl)c(Cl)c2)cc1-c1ccc(C(=O)Nc2ccncc2)cc1 [GSK1398460],0,0,0,0,13,7,31,1,15,0,0,0,8,0,10,22,0,15,15,0
CN(c1ccc(NC(=O)Nc2cccc(Cl)c2)cc1)c1ccnc(N)n1.Cl [GW830707],12,0,0,29,13,26,3,0,0,26,14,3,14,7,28,0,0,0,0,0
Cc1cc(-c2c(-c3ccc(F)cc3)ncn2CCCN2CCOCC2)nc(N)n1 [SB-222517],0,0,0,0,26,16,4,0,10,12,11,25,15,28,0,0,27,0,0,0
N#CC1(c2cccc(C(=O)Nc3cccc(Oc4ccc5nc(NC(=O)C6CC6)sc5n4)c3)c2)CC1,3,59,0,23,34,0,0,0,0,13,5,21,0,5,9,0,18,40,40,0
COC(=O)Nc1nc2ccc(Oc3ccc(CC(=O)Nc4cc(C(F)(F)F)ccc4F)cc3)cc2[nH]1 [GW680903],7,37,2,31,0,0,0,0,0,0,0,0,0,0,9,0,17,0,0,0
CCn1cnc2c(NCc3ccccc3)ncnc21 [SKF-96418],21,22,0,0,0,0,0,0,0,14,25,34,1,3,29,0,0,0,0,0
Cc1cc(-c2ccnc(Nc3cccc(C#N)c3)n2)cc(C)c1O [GSK1440913],11,70,61,94.9,3,0,6,0,14,0,0,0,15,0,6,5,5,12,0,0
Cc1ccc(-c2ccc3occ(-c4ccc(S(C)=O)cc4)c3c2)nn1 (centres unmarked),0,42,17,58,0,0,11,0,9,0,0,0,2,1,0,0,0,13,30,9
